According to ChEMBL document CHEMBL4513216, “Probing the Open Global Health Chemical Diversity Library for Multistage-Active Starting Points for Next-Generation Antimalarials” (ACS Infect Dis, 2020):
The campaign covered roughly 69,000 compounds. About 8,600 (12%) showed an effect of 50% or more. This is one part of a sample in which strong results are shown more often than they occur.

These compounds were tested on Plasmodium berghei (assay: Screen against P. berghei liver stage (PbLuc), transformed with Luciferase, at 10uM). Settings: tested at 10 uM.
Type: functional, HepG2

Question: c1cncc(CN2CC[C@@H]3[C@@H]2CCN3Cc2ccc3c(c2)OCO3)c1 was tested. Which INHIBITION did it give?
Answer: -8.51%

Question: For Cc1nc(CN2CCN(C(=O)C(c3ccccc3C)N(C)C)CC2)no1 (centres undefined), which INHIBITION is on record?
Answer: 6.66%

Question: For O=C(O)c1ccc2c(CN3CCOCC3)c[nH]c2c1, which INHIBITION is on record?
Answer: 56.5%

Question: With Cc1nc(CN2CCO[C@@H]3CN(Cc4ccccn4)CC[C@@H]3C2)cs1 as the compound, how does the INHIBITION read?
Answer: 42.3%

Question: For CC(C)c1nnc(CN2CC(n3cccn3)C2)o1, which INHIBITION is on record?
Answer: -145%

Question: O=C(NCc1ccco1)N(CCCO)C1CCCc2ccccc21 (centres undefined) was tested. Which INHIBITION did it give?
Answer: 11.9%

Question: For CN(C)C(=O)N1CCC2(CCCN(Cc3cnn(C)c3)C2)C1 (centres undefined), which INHIBITION is on record?
Answer: 52.9%

Question: How did the INHIBITION turn out when Cc1ccc2c(c1)c(CNC(=O)C1CC(=O)N(C3CCCC3)C1)nn2C (centres undefined) was run?
Answer: 38.5%

Question: With CCN(CC)C(=O)Cn1cc(-c2nc(-c3ccccc3C)no2)nn1 as the compound, how does the INHIBITION read?
Answer: -19.1%

Question: For CN1CCN(C(=O)N2C[C@@H]3CC[C@H]2CN(Cc2ccccc2)C3)CC1, which INHIBITION is on record?
Answer: 30.9%

Question: Which INHIBITION does the source give for COCCN1CCC(c2nc3cc(C)ccc3[nH]2)CC1 here?
Answer: 15.5%

Question: Which INHIBITION does the source give for N#CCCN(CC1CC1)Cn1cc(Cl)cn1 here?
Answer: 13.3%

Question: Which INHIBITION does the source give for O=C(NS(=O)(=O)c1ccccc1Cl)c1cccc2c1OCCO2 here?
Answer: 49%

Question: With CCc1nccn1CC(=O)N1C[C@@H]2CC[C@H]1CN(c1ncccn1)C2 as the compound, how does the INHIBITION read?
Answer: -22.4%

Question: Which INHIBITION does the source give for CN1CCC(c2n[nH]c(=O)n2CC2CCCCC2)CC1 here?
Answer: 40.6%

Question: Which INHIBITION does the source give for CCOC(=O)c1sc2ccsc2c1CNC(=O)COC here?
Answer: 19.933%

Question: How did the INHIBITION turn out when COCCC(=O)NCc1ccc(-c2ccccc2C(=O)O)cn1 was run?
Answer: 5.23%

Question: How did the INHIBITION turn out when COC(=O)c1ccc(CNC(=O)Nc2ccc(=O)n(C)c2)cc1 was run?
Answer: 59.3%

Question: Which INHIBITION does the source give for CCOCc1nc2c(c(NC(COC)c3ccccn3)n1)CCNCC2 (centres undefined) here?
Answer: 8.31%

Question: With Cn1cc(CN2CCCC3(CCN3S(C)(=O)=O)C2)cn1 (centres undefined) as the compound, how does the INHIBITION read?
Answer: 28.7%

Question: With Cc1ncc(CN2CCC3(CCCN(CC4CCC4)C3)C2)cn1 (centres undefined) as the compound, how does the INHIBITION read?
Answer: 53.5%

Question: Which INHIBITION does the source give for Cc1cc(C)nc(N2CCCC(C)(c3[nH]ncc3C(=O)N(C)C)C2)n1 (centres undefined) here?
Answer: 53.1%

Question: For CN(C)C(=O)c1n[nH]c2c1CN(Cc1nccs1)CC2, which INHIBITION is on record?
Answer: 88%

Question: How did the INHIBITION turn out when O=C(c1ccc(-n2cnnn2)cc1)N1CCCC(n2ccnc2)C1 (centres undefined) was run?
Answer: 26.4%

Question: With Cn1cc(CN2CCC(F)(F)C3(CCN(c4cccnc4)C3)C2)cn1 (centres undefined) as the compound, how does the INHIBITION read?
Answer: 15.4%

Question: For Cc1cc(C(=O)N2CCC(Nc3cccnc3)CC2)c(C)s1, which INHIBITION is on record?
Answer: -19.5%

Question: Cc1ccc(-c2noc(CN3CCOC(CN(C)C)C3)n2)cc1F (centres undefined) was tested. Which INHIBITION did it give?
Answer: 62.3%

Question: For Cn1cc(CN2CCCC23CCN(C(=O)c2ccccc2)CC3)cn1, which INHIBITION is on record?
Answer: -9.18%

Question: How did the INHIBITION turn out when CC(C)COC(C)C(=O)NCc1ccccc1Cn1ccnc1 (centres undefined) was run?
Answer: 32.3%

Question: How did the INHIBITION turn out when COCCN1CCC(CNC(=O)c2cc(Cl)c[nH]2)CC1 was run?
Answer: 72.3%

Question: For c1cnc(NCc2nnn3c2CN(Cc2ccco2)CCC3)nc1, which INHIBITION is on record?
Answer: -11.6%

Question: How did the INHIBITION turn out when COc1c(CNCc2ccnc(N3CCOCC3)c2)c(C)nn1C was run?
Answer: 19.4%

Question: For O=C(CCCC(=O)NCc1cccc(Br)c1)NCCN1CCCC1, which INHIBITION is on record?
Answer: 17.5%

Question: For Cc1nc(C2CCN(C[C@H](C)CO)CC2)cc(N2CCOCC2)n1, which INHIBITION is on record?
Answer: 60.3%

Question: For c1ccc(CO[C@@H]2CN(Cc3nccs3)[C@@H]3COC[C@@H]32)nc1, which INHIBITION is on record?
Answer: 59.3%

Question: Which INHIBITION does the source give for O=C(N[C@@H]1CC[C@@H](N2CCOCC2)[C@@H]1O)c1cnn2cccnc12 here?
Answer: 38.8%

Question: With Cc1ccc(S(N)(=O)=O)cc1C(=O)NC1CCN(C2CC2)CC1 as the compound, how does the INHIBITION read?
Answer: -10.9%

Question: With Cc1nc(C)n(C2CCCN(C(=O)c3ccccc3C)C2)n1 (centres undefined) as the compound, how does the INHIBITION read?
Answer: 31.1%

Question: For Fc1ccc(C2CN(c3ncnc4[nH]ncc34)CCO2)cc1 (centres undefined), which INHIBITION is on record?
Answer: 40.8%

Question: How did the INHIBITION turn out when CCn1cc(NC(=O)NCC(C)O)cn1 (centres undefined) was run?
Answer: 13.1%

Question: O=C(c1ccc(NCc2cccc(F)c2)cc1)N1CCCC1 was tested. Which INHIBITION did it give?
Answer: -16.1%

Question: O=C(O)c1ccc(=O)n(CC(c2ccc(Cl)cc2)N2CCCCCC2)c1 (centres undefined) was tested. Which INHIBITION did it give?
Answer: 10.8%

Question: CC(C)NC(=O)N1CC(=O)c2sc(NC3CCCCC3)nc2C1 was tested. Which INHIBITION did it give?
Answer: -16.7%

Question: How did the INHIBITION turn out when CN(C)C(=O)CN(C)C(=O)c1cnc(Cc2ccc(F)cc2)s1 was run?
Answer: 2.37%

Question: With COc1ccc(Br)cc1SCCCS(C)(=O)=O as the compound, how does the INHIBITION read?
Answer: 12.8%

Question: For COCCN1CCO[C@H]2CCN(C(=O)c3ccnnc3)CC[C@@H]21, which INHIBITION is on record?
Answer: 55.6%

Question: With CC(C)N1CCC(CC(=O)N(C)CC(=O)c2ccc(O)cc2)CC1 as the compound, how does the INHIBITION read?
Answer: 1.98%

Question: With C[C@H]1C[C@H]2CN(Cc3ccccn3)CC[C@@H]2O1 as the compound, how does the INHIBITION read?
Answer: 46.2%

Question: How did the INHIBITION turn out when O=C(NCc1cn2c(n1)CN(Cc1ccccn1)CC2)C1CCC1 was run?
Answer: -8.94%

Question: With CN(C)C(=O)Cn1cc(C(=O)N2CCCc3cccc(F)c32)nn1 as the compound, how does the INHIBITION read?
Answer: 28.6%

Question: For Cc1nc(N(C)C)nc(C)c1NC(=O)c1ccccc1C(F)(F)F, which INHIBITION is on record?
Answer: 46.3%

Question: How did the INHIBITION turn out when COc1ccnc(N2C[C@H]3CC[C@@H](C2)N(CC2CCC2)C3=O)n1 was run?
Answer: 32.1%

Question: With COc1ccc(NS(=O)(=O)C=c2[nH]c(=O)n3cccc3c2=O)cc1Cl as the compound, how does the INHIBITION read?
Answer: 86.4%

Question: CC(C)N1CCC(c2cc(C(F)(F)F)n3ccnc3n2)CC1 was tested. Which INHIBITION did it give?
Answer: 15.9%
